The record followed here is PubChem BioAssay (NCI).

The panel holds about 83,000 compounds, 20% with a hit somewhere; the sample as a whole holds those more often.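 In brief: 96-well plates, 48 h treatment, single concentration, percent growth endpoint.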 A number with no mark means an inactive call. Activity calls are given as the source filed them. How the source made its calls: active means growth percent below 10; inactive means the rest.

Test systems include DU-145 prostate; K-562 leukemia; MALME-3M melanoma; MDA-MB-231 breast; RXF 393 renal; SF-268 CNS; SF-295 CNS; SF-539 CNS; M14 melanoma; HCT-15 colon; HT29 colon; SNB-75 CNS; U251 CNS; PC-3 prostate; SK-MEL-5 melanoma; UACC-62 melanoma; LOX IMVI melanoma; SK-MEL-28 melanoma; UACC-257 melanoma; SNB-19 CNS.
Experiment in all cases: NCI-60 one-dose screen, 48 h (100 = growth as untreated, 0 = no growth, -100 = all killed)
What all share (details): 10 µM unless noted

For `CC1=NNC(=O)C1C` (centres undefined), the growth is 104% in the experiment on DU-145 prostate; 97.3% in the experiment on K-562 leukemia; 467% in the experiment on MALME-3M melanoma; 109% with MDA-MB-231 breast; 90.5% with RXF 393 renal; 107% in the experiment with SF-268 CNS. The growth was 110% with SF-295 CNS; 111% with SF-539 CNS; 96.8% with M14 melanoma; 98.7% with HCT-15 colon; 109% in the experiment on HT29 colon; 91.4% in the experiment with SNB-75 CNS. The growth in the experiment with U251 CNS is 105%; with PC-3 prostate, 108%; in the experiment with SK-MEL-5 melanoma, 103%; in the experiment with UACC-62 melanoma, 94.5%; with LOX IMVI melanoma, 99%; in the experiment with SK-MEL-28 melanoma, 106%.

For the compound `O=C(O)c1cccc2c1-c1ccccc1C2=O`, the growth in the experiment on DU-145 prostate is 114%; with K-562 leukemia it was 119%; with MALME-3M melanoma it was 85.8%; in the experiment with MDA-MB-231 breast, 96%; in the experiment with RXF 393 renal, 90.4%; in the experiment on SF-268 CNS it was 105%. The growth was 96.6% with SF-295 CNS; 97.9% in the experiment on SF-539 CNS; 95.7% in the experiment with HCT-15 colon; 103% in the experiment on HT29 colon; 86.8% in the experiment with SNB-75 CNS; 95.7% in the experiment on U251 CNS. The growth in the experiment with PC-3 prostate was 94%; with SK-MEL-5 melanoma, 102%; with UACC-62 melanoma, 90.1%; in the experiment with LOX IMVI melanoma it was 97.5%; in the experiment with SK-MEL-28 melanoma, 109%.

For the compound `CN(C)c1ccc(/C=C\C2=[N+](C)c3ccccc3C2(C)C)cc1`, the growth was 16.3% in the experiment on DU-145 prostate; 90.8% with K-562 leukemia; 20.8% in the experiment on MALME-3M melanoma; 23% in the experiment on MDA-MB-231 breast; 37.3% with RXF 393 renal; 6% (active) in the experiment with SF-268 CNS. Besides, the growth in the experiment on SF-295 CNS is -23.9% (active); with SF-539 CNS it was 22.1%; in the experiment on HCT-15 colon it was 63.2%; in the experiment with HT29 colon, 10.5%; in the experiment on SNB-75 CNS it was 31.3%; with U251 CNS, 11%. Besides, the growth is -4.73% (active) in the experiment with PC-3 prostate; 3.41% (active) in the experiment with SK-MEL-5 melanoma; 15.9% in the experiment on UACC-62 melanoma; 16.1% in the experiment on LOX IMVI melanoma; 37.5% in the experiment on SK-MEL-28 melanoma.

On to `CS(=O)(=O)c1ccc(-c2cnc3ccc(-c4cccc(S(C)(=O)=O)c4)nn23)cc1`, for which the growth in the experiment on DU-145 prostate is 27.9%; in the experiment on K-562 leukemia it was 46.9%; with MALME-3M melanoma, 35.3%; in the experiment with MDA-MB-231 breast it was 49.4%; in the experiment with RXF 393 renal, 9.52% (active); in the experiment on SF-268 CNS, 36.3%. Besides, the growth in the experiment on SF-295 CNS was 53.7%; in the experiment with SF-539 CNS, 24%; in the experiment with UACC-257 melanoma, 58.1%; with HCT-15 colon, 28.2%; in the experiment with HT29 colon, 33.7%; in the experiment on SNB-75 CNS it was 12.4%. The growth in the experiment with U251 CNS was 46.3%; in the experiment with PC-3 prostate, 37.6%; in the experiment with SK-MEL-5 melanoma it was 38.3%; in the experiment on UACC-62 melanoma it was 28.8%; with LOX IMVI melanoma, 12.3%; in the experiment with SK-MEL-28 melanoma, 52.5%.

In the case of `Brc1cccc(-c2nc(-c3ccc4c(c3)OCCO4)co2)c1`, the growth is 88.2% [25 µM] in the experiment with DU-145 prostate; 18.5% [25 µM] with K-562 leukemia; 50.2% [25 µM] in the experiment with MALME-3M melanoma; 47.5% [25 µM] in the experiment with MDA-MB-231 breast; 66.2% [25 µM] in the experiment with RXF 393 renal; 73.6% [25 µM] with SF-268 CNS. In addition, the growth in the experiment with SF-295 CNS is 52.4% [25 µM]; in the experiment with SF-539 CNS it was 52.2% [25 µM]; in the experiment with UACC-257 melanoma it was 87.3% [25 µM]; in the experiment on HCT-15 colon it was 34.5% [25 µM]; with HT29 colon, 17.1% [25 µM]; with SNB-19 CNS it was 63.1% [25 µM]. In addition, the growth is 43.3% [25 µM] in the experiment on U251 CNS; 74% [25 µM] in the experiment on PC-3 prostate; 57.6% [25 µM] with SK-MEL-5 melanoma; 44.6% [25 µM] in the experiment on UACC-62 melanoma; 45.4% [25 µM] in the experiment with LOX IMVI melanoma; 72.9% [25 µM] with SK-MEL-28 melanoma.

Turning to `C=C1CC2(OC1=O)C(=O)N(CCCCCCCCCCCCN1C(=O)C3(CC(=C)C(=O)O3)c3ccccc31)c1ccccc12` (centres undefined), the growth is 98.7% in the experiment on DU-145 prostate; 6.7% (active) with K-562 leukemia; 75.5% in the experiment on MALME-3M melanoma; 55.8% in the experiment with MDA-MB-231 breast; 52.8% with RXF 393 renal; 93% in the experiment on SF-268 CNS. The growth was 97.6% in the experiment on SF-295 CNS; 87.3% in the experiment with SF-539 CNS; 94.9% in the experiment on UACC-257 melanoma; 65% in the experiment with HCT-15 colon; 86.7% in the experiment on HT29 colon; 89.5% in the experiment on SNB-19 CNS. Further, the growth was 74.3% with U251 CNS; 64.7% with PC-3 prostate; 86.4% in the experiment with SK-MEL-5 melanoma; 78.9% in the experiment on UACC-62 melanoma; 4.86% (active) in the experiment with LOX IMVI melanoma; 89.3% in the experiment with SK-MEL-28 melanoma.

As for `O=C(Cc1ccccc1)c1ccc(Cl)cc1`, the growth is 119% in the experiment with DU-145 prostate; 123% in the experiment on K-562 leukemia; 105% with MALME-3M melanoma; 103% with MDA-MB-231 breast; 121% in the experiment with RXF 393 renal; 111% with SF-268 CNS. The growth in the experiment on SF-295 CNS was 103%; in the experiment with SF-539 CNS it was 107%; in the experiment with M14 melanoma it was 101%; in the experiment on HCT-15 colon it was 97.1%; in the experiment on HT29 colon, 115%; in the experiment on SNB-75 CNS, 95.9%. The growth is 116% with PC-3 prostate; 103% in the experiment on SK-MEL-5 melanoma; 93.2% with UACC-62 melanoma; 102% in the experiment with LOX IMVI melanoma; 114% with SK-MEL-28 melanoma.

Turning to `O=C1C=CC(=O)N1c1ccc(Cc2ccc(N3C(=O)C=CC3=O)cc2)cc1`, the growth with DU-145 prostate is 111%; in the experiment with K-562 leukemia it was 66.4%; with MALME-3M melanoma, 88.2%; with MDA-MB-231 breast it was 90.3%; in the experiment with RXF 393 renal it was 106%; in the experiment on SF-268 CNS, 118%. Besides, the growth in the experiment with SF-295 CNS is 121%; with SF-539 CNS it was 93.4%; in the experiment with M14 melanoma, 96.8%; with HCT-15 colon, 91.1%; in the experiment with HT29 colon, 133%; in the experiment with SNB-75 CNS it was 164%. Besides, the growth with U251 CNS is 96.8%; in the experiment with PC-3 prostate, 91.2%; in the experiment on SK-MEL-5 melanoma, 96.3%; in the experiment with UACC-62 melanoma, 83.7%; with LOX IMVI melanoma, 96.1%; with SK-MEL-28 melanoma, 120%.

Consider `COc1cccc(/C=C\C(=O)c2ccccc2)c1`, for which the growth in the experiment with DU-145 prostate is 53.8%; in the experiment with K-562 leukemia, 31%; with MALME-3M melanoma, 83.4%; in the experiment with MDA-MB-231 breast it was 88.5%; in the experiment on RXF 393 renal, 50.2%; in the experiment with SF-268 CNS it was 60.4%. Besides, the growth with SF-295 CNS is 77.5%; in the experiment on SF-539 CNS, 87.7%; with M14 melanoma it was 85.1%; with HCT-15 colon it was 66.3%; in the experiment on HT29 colon, 73.4%; with SNB-75 CNS, 78.9%. Also, the growth is 35.1% in the experiment on U251 CNS; 63.5% in the experiment with PC-3 prostate; 90.8% with SK-MEL-5 melanoma; 70.7% in the experiment on UACC-62 melanoma; 30.3% in the experiment on LOX IMVI melanoma; 103% in the experiment on SK-MEL-28 melanoma.
